# Source: PubChem BioAssay (NCATS)
# Records with an inconclusive call do not appear. Active and inactive are the calls of the source. Calls follow the shape of the dose curve; as a rule, active = well fitted inhibition curve with a large enough effect; inconclusive = small, poorly fitted or top-dose-only effect; inactive = flat fitted curve, though single readings scatter.
# System: CRL-7250
# Experiment: qHTS assay to identify novel small-molecules to repurpose for Merkel cell carcinoma treatment (AID 1296009); also: nearly all actives have a fitted effect of over 60% in size
# Conditions: MCC and control cell lines, CellTiter-Glo viability, 72 h; series mostly up to 44.8 µM
# Procedure, shortened: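 Cells were treated for 72 hr at 37 degree celsius with compounds in 8- or 11-point dose response. Viability was read by CellTiter-Glo luminescence, normalized to no-cell (cytotoxicity) and DMSO controls.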
row,SMILES,outcome
1,CCCCCOC(=O)Nc1nc(=O)n([C@@H]2O[C@H](C)[C@@H](O)[C@H]2O)cc1F,inactive
2,CCN(CC)C(=S)SSC(=S)N(CC)CC,inactive
3,Nc1ccc(O)c(C(=O)O)c1,inactive
4,CN(C)c1ccc(O)c2c1C[C@H]1C[C@H]3[C@H](N(C)C)C(=O)C(C(N)=O)=C(O)[C@@]3(O)C(=O)C1=C2O,inactive
5,CN1CCC(=C2c3ccccc3C=Cc3ccccc32)CC1,inactive
6,CCOC(=O)[C@H](CCc1ccccc1)N[C@@H](C)C(=O)N1Cc2cc(OC)c(OC)cc2C[C@H]1C(=O)O,inactive
7,O=C1CCC(N2C(=O)c3ccccc3C2=O)C(=O)N1 (stereo not given),inactive
8,CC1=C(C(=O)O)N2C(=O)[C@@H](NC(=O)[C@H](N)c3ccc(O)cc3)[C@H]2SC1,inactive
9,CN1CCN(C2=Nc3ccccc3Oc3ccc(Cl)cc32)CC1,inactive
10,O[C@@H]1CO[C@H]2[C@@H]1OC[C@@H]2O,inactive
11,CC(=O)OCC(CCn1cnc2cnc(N)nc21)COC(C)=O,inactive
12,CN(CCOc1ccc(NS(C)(=O)=O)cc1)CCc1ccc(NS(C)(=O)=O)cc1,inactive
13,CN(C)c1nc(N(C)C)nc(N(C)C)n1,inactive
14,CNCCc1ccccn1,inactive
15,Cc1cccc(C)c1OCC(C)N (stereo not given),inactive
16,CN(C)CCc1c[nH]c2ccc(C[C@H]3COC(=O)N3)cc12,inactive
17,CO/N=C1\CN(c2nc3c(cc2F)c(=O)c(C(=O)O)cn3C2CC2)CC1CN (stereo not given),inactive
18,C[C@@H]1CC(=O)NN=C1c1ccc(NN=C(C#N)C#N)cc1,inactive
19,CCOc1ccc2ccccc2c1C(=O)N[C@@H]1C(=O)N2[C@@H]1SC(C)(C)[C@@H]2C(=O)O,inactive
20,COc1cc(C(C)=O)ccc1OCCCN1CCC(c2noc3cc(F)ccc23)CC1,inactive

row,SMILES,outcome
1,O=NN(CCCl)C(=O)NCCCl,inactive
2,CNS(=O)(=O)CCc1ccc2[nH]cc(C3CCN(C)CC3)c2c1,inactive
3,CN(C)[C@@H]1C(=O)C(C(N)=O)=C(O)[C@@]2(O)C(=O)C3=C(O)c4c(O)ccc(Cl)c4[C@@H](O)[C@H]3C[C@@H]12,inactive
4,CS(=O)(=O)CCNCc1ccc(-c2ccc3ncnc(Nc4ccc(OCc5cccc(F)c5)c(Cl)c4)c3c2)o1,inactive
5,CCCCc1ncc(/C=C(\Cc2cccs2)C(=O)O)n1Cc1ccc(C(=O)O)cc1,inactive
6,COc1cc(Cc2cnc(N)nc2N)cc(OC)c1OC,inactive
7,CCC1C(=O)OCC1Cc1cncn1C (stereo not given),inactive
8,Cc1ccc(C)c(OCCCC(C)(C)C(=O)O)c1,inactive
9,Cn1ccc2cc3c(cc21)CCN3C(=O)Nc1cccnc1,inactive [at 17.4 µM]
10,Cc1nc2n(c(=O)c1CCN1CCC(c3noc4cc(F)ccc34)CC1)CCC[C@H]2O,inactive [at 17.4 µM]
11,NCCCC(O)(P(=O)(O)O)P(=O)(O)O,inactive
12,Cc1ccc(-c2cc(C(F)(F)F)nn2-c2ccc(S(N)(=O)=O)cc2)cc1,inactive
13,O=c1n(CCCN2CCN(c3cccc(Cl)c3)CC2)nc2ccccn12,inactive
14,O=C1NC(=O)C(c2ccccc2)(c2ccccc2)N1,inactive
15,CCN(CC)CCCC(C)Nc1ccnc2cc(Cl)ccc12 (stereo not given),inactive [at 9.27 µM]
16,C[C@H]1O[C@H](O[C@H]2[C@H](O)[C@@H](O)[C@@H](O[C@H]3[C@H](O)[C@@H](O)[C@H](O)O[C@@H]3CO)O[C@@H]2CO)[C@H](O)[C@@H](O)[C@@H]1N[C@H]1C=C(CO)[C@@H](O)[C@H](O)[C@H]1O,inactive
17,C[C@@H](NCCCc1cccc(C(F)(F)F)c1)c1cccc2ccccc12,inactive
18,CCCN[C@H]1CCc2nc(N)sc2C1,inactive
19,Cc1[nH]c(=O)c(C#N)cc1-c1ccncc1,inactive
20,CCN(CCO)CCCC(C)Nc1ccnc2cc(Cl)ccc12 (stereo not given),inactive [at 4.96 µM]
